Compound activity from PubChem.
This is one part of a sample in which hits are shown more often than they occur.
BL2 CD40 inh – CD40 pathway inhibition in BL2 cells; BL2 NF-kB luciferase reporter, CD40L-induced, 4 h; inhibition, % at 10 µM; actives 0.94% (n = 83,000); AID 1053188;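 active = mean inhibition of at least 50% with a set share of replicates also reaching that level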
A number is an active result; 0 = inactive; ! = not confirmed by another sample; [ ] = remark or other dose.

SMILES	BL2 CD40 inh
O=C(CNC(=O)C1CCCCC1)OCC(=O)c1ccc(F)cc1	0
CC(C)NC(=O)Nc1cccc2c1O[C@H](CN(C)S(C)(=O)=O)[C@@H](C)CN(C)C2=O	0
C[C@@H]1CN([C@@H](C)CO)C(=O)c2c(c3ccccc3n2C)-c2ccccc2CO[C@@H]1CN(C)S(=O)(=O)c1ccc(Cl)cc1	0
O=C(/C=C/c1cccs1)c1ccc(N2CCOCC2)cc1	54
N#C[C@H]1[C@H](c2ccc(C#CC3CCCC3)cc2)[C@H](CO)N1C(=O)Nc1ccc(F)cc1	0
O=C(NCC[C@H]1CC[C@@H](NS(=O)(=O)Cc2ccccc2)[C@@H](CO)O1)C1CCCC1	0
COc1ccc(S(=O)(=O)Nc2cccc3c2O[C@@H](CN(C)C(=O)Nc2cccc4ccccc24)[C@@H](C)CN([C@@H](C)CO)C3=O)cc1	0
O=C(C[C@@H]1CC[C@H]2[C@@H](COC[C@@H](O)CN2CC2CCCCC2)O1)NCC1CC1	0
COc1ccc(C#Cc2ccc3c(c2)[C@@H]2[C@@H](CCN2C(=O)C2CCCC2)[C@H](CO)N3)cc1	0
C[C@H](CO)N1C[C@H](C)[C@@H](CN(C)Cc2ccc(Cl)c(Cl)c2)OCCCC[C@H](C)Oc2ccc(NS(=O)(=O)c3cccs3)cc2C1=O	50.6[25 µM]
CCCNC(=O)N1[C@H](C#N)[C@H](c2ccc(C3=CCCCC3)cc2)[C@@H]1CO	61[25 µM]
O=C(O/N=C(\c1ccccc1)c1ccccn1)c1cccc2ccccc12	0
CC(=O)Nc1cccc2c1O[C@@H](CN(C)C(=O)NC(C)C)[C@@H](C)CN(C)C2=O	0
O=C(CN1c2ccccc2Sc2ccccc21)N/N=C/c1ccc(Cl)cc1	0
O=C(c1ccccc1F)N1C[C@H]2[C@@H](c3ccccc31)[C@@H](CO)N2C(=O)c1ccccc1	0
COc1ccc(-c2ccc([C@@H]3[C@H](C#N)N(C(=O)c4cccc(F)c4)[C@H]3CO)cc2)cc1	0
CCN(CC)c1ccc2nc3ccc(N)cc3[n+](-c3ccccc3)c2c1	88.2
C[C@@H]1CN([C@H](C)CO)C(=O)c2c(c3ccccc3n2C)-c2ccccc2CO[C@@H]1CN(C)C(=O)[C@H](C)c1ccccc1	0
Cc1cccc(S(=O)(=O)N(C)C[C@@H]2OCc3ccccc3-c3c(n(C)c4ccccc34)C(=O)N([C@H](C)CO)C[C@@H]2C)c1	0
Oc1ccc2ccccc2c1CNc1cnc2ccccc2c1	54
C[C@@H]1CN([C@H](C)CO)C(=O)c2ccccc2-c2ccccc2CO[C@@H]1CN(C)Cc1ccccc1	0
CO[C@@H]1CN(C)C(=O)c2cc(NC(=O)C3CCOCC3)ccc2OC[C@H](C)N(CC2CC2)C[C@H]1C	0
C[C@@H]1CN([C@@H](C)CO)C(=O)c2cccc(NS(=O)(=O)c3ccc(F)cc3)c2O[C@@H]1CN(C)C(=O)NC1CCCCC1	0
CC(=O)N1C[C@@H]2C(c3ccc(Br)cc3)[C@H](C1)N2C(=O)NC(C)C (stereo partly drawn)	0
CC1CC(C)(C)Nc2ccc(N=O)cc21 (stereo not drawn)	0
SMILES	BL2 CD40 inh
CCCNC(=O)[C@H]1[C@H](CO)[C@H]2Cn3c(ccc(/C=C/c4ccccc4)c3=O)[C@@H]1N2C(=O)C1CCC1	0
O=S(=O)(c1ccccc1)N1[C@@H]2CNC[C@H]1C2c1ccc(/C=C/c2ccccc2)cc1 (stereo partly drawn)	50.9!
COc1cccc(-c2ccc3c(c2)[C@@H]2[C@@H](CCN2C(=O)C2CCCC2)[C@H](CO)N3)c1	0
O=C(O)CCN1C(=O)/C(=C\c2ccncc2)SC1=S	0
c1ccc(-c2ccccc2OCCOCCN2CCCCC2)cc1	0
O=C(O)C[C@@H]1C=C[C@H](NC(=O)Nc2cc(F)ccc2F)[C@H](CO)O1	0
CCCCCCCCCCCCCCCC(=O)C1C(=O)OC(CO)C1=O (stereo not drawn)	0
Cn1cnnc1SCc1ccc(-c2ccc(Br)cc2)o1	80
O=C(C[C@@H]1CC[C@@H]2[C@H](COC[C@@H](O)CN2CC2CCOCC2)O1)NCC1CCCCC1	0
O=C(C[C@H]1CC[C@H](NC(=O)Nc2ccc(C(F)(F)F)cc2)[C@@H](CO)O1)NCc1cccc(F)c1	0
O=C(Cc1cccnc1)N1CC(=O)N2[C@H](CO)[C@H](c3ccc(C#CC4CCCC4)cc3)[C@H]2C1	0
CCOc1ccc(-n2ccnc(SCC(=O)NCCc3ccccc3)c2=O)cc1	0
C[C@@H]1CN([C@@H](C)CO)C(=O)c2c(c3ccccc3n2C)-c2ccccc2CO[C@@H]1CN(C)S(=O)(=O)c1ccc([N+](=O)[O-])cc1	0
COCC(=O)N1[C@H](C#N)[C@H](c2ccc(C#Cc3ccccc3F)cc2)[C@@H]1CO	0
COc1ccc(OCCOC(=O)c2cccs2)cc1	0
CCN(CC)CCCNc1nc2ccccc2c2[nH]c3ccc(OC)cc3c12	103
CN1CCN(C(=O)C[C@H]2CC[C@H]3[C@H](COc4ccc(NC(=O)C5CCCC5)cc4C(=O)N3C)O2)CC1	0
COc1ccc(C(=O)O/N=C2\C(=O)N(C)c3ccccc32)cc1	60.5
Cc1onc(-c2ccccc2)c1C(=O)OCC(=O)Nc1ccccc1	0
CCCNC(=O)NC[C@@H]1[C@@H](c2ccc(C3=CCCC3)cc2)[C@@H](CO)N1C(C)=O	0
C/C=C/c1ccc([C@H]2[C@@H](CO)N(S(C)(=O)=O)[C@@H]2CN(CCC)C(C)=O)cc1	0
COc1ccc2[nH]c3c(NCCCN4CCCC4=O)ncnc3c2c1	0
Cc1cccc(-c2ccc([C@H]3[C@@H](CO)N4CCCCN(S(=O)(=O)c5ccccc5F)C[C@@H]34)cc2)c1	0
N#C[C@H]1[C@H](c2ccc(C#Cc3ccccc3F)cc2)[C@@H](CO)N1C(=O)C1CCCCC1	62
O=C1C[C@@H](c2ccccc2)C(=O)N[C@H](c2ccccc2)C/C=C\C[C@@H](c2ccccc2)N1	0
SMILES	BL2 CD40 inh
C[C@@H]1CC=CC[C@@H](c2ccccc2)NC(=O)[C@@H](C)N(C)C(=O)c2ccccc2O1 (mixture of isomers)	0
O=C1CCSc2ccc(Cl)cc2N1Cc1ccccc1	0
O=C(C1CCCC1)N1CC(=O)N2[C@@H](CO)[C@H](c3ccc(-c4cccnc4)cc3)[C@@H]2C1	0
O=C(C[C@H]1C[C@H]2c3cc(NC(=O)Nc4ccc(C(F)(F)F)cc4)ccc3O[C@H]2[C@H](CO)O1)NCc1cc(F)ccc1F	0
N#C[C@H]1[C@@H](c2ccccc2)[C@H](CO)N1C(=O)c1cccnc1	0
O=C1C(F)=CC(COC(c2ccccc2)(c2ccccc2)c2ccccc2)OC1n1cc(F)c(=O)[nH]c1=O (stereo not drawn)	100.7
COc1ccc(C(=O)Nc2ccc3c(c2)OCCO3)c(OC)c1	0
CN1C(=O)c2cc(NC(=O)c3cnccn3)ccc2OC[C@H]2O[C@@H](CC(=O)NCC3CC3)CC[C@@H]21	0
Cc1cccc(-c2ccc([C@@H]3[C@@H](CO)N4CCCCN(S(=O)(=O)c5ccccc5F)C[C@H]34)cc2)c1	71[25 µM]
CN(C)CC1CCC/C(=C\c2ccc(OC(=O)/C=C/c3ccccc3)cc2)C1=O (stereo not drawn)	0
CO[C@@H]1CN(C)C(=O)c2cc(NC(=O)c3cc(C)on3)ccc2OC[C@@H](C)N(C(=O)C2CC2)C[C@@H]1C	0
CC(C)NC(=O)N1[C@H](CO)[C@H](c2ccc(C#CC3CCCC3)cc2)[C@@H]1C#N	0
C[C@@H]1CN([C@@H](C)CO)C(=O)c2ccccc2-c2ccccc2CO[C@@H]1CN(C)S(=O)(=O)c1ccc([N+](=O)[O-])cc1	0
N#C[C@H]1[C@@H](c2ccc(-c3cccc(F)c3)cc2)[C@H](CO)N1C(=O)NC1CCCC1	0
CO[C@H](CN(C)S(=O)(=O)c1ccc(Cl)cc1)[C@H](C)CN(Cc1ccccc1Cl)[C@H](C)CO	0
CCOC(=O)c1nc(S(C)(=O)=O)ncc1Cl	108
COc1ccccc1NC(=O)N1CCCCN2[C@H](CO)[C@H](c3ccc(-c4cccc(C#N)c4)cc3)[C@H]2C1	0
